High-throughput results deposited in PubChem BioAssay by several laboratories.
KKLEB cytotox: CF airway cell cytotoxicity counter-screen; actives 0.36% (n = 360,000); activity change (cytotoxicity), % at 5 µM; KKLEB CF airway cells viability, ATPlite luminescence, overnight; active compounds read low; cells stimulated with P. aeruginosa culture filtrate;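 active = corrected activity change at or below -50% at 5 µM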
HIF-2a inh: blocks HIF-2a reporter activity | 786-0 RCC cells HIF-2a reporter, luciferase luminescence, overnight | AID 624352 | actives 0.72% (n = 360,000) | inhibition, % at 18.8 µM;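 active = inhibition of the luminescence signal of 40% or more relative to plate controls, in a single-dose primary screen at 18.75 µM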
Peg3 prom inh: reduces Peg3 promoter-driven luciferase expression in HeLa; inhibition, % at 20 µM; AID 588405; actives 1.7% (n = 360,000); HeLa PEG-Prom luciferase reporter, luminescence, overnight;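 active = inhibition of at least 50% at 20 µM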
EBV LMP1 NFkB: inhibitors of Epstein-Barr LMP1-induced NF-kappaB reporter | LMP1-induced NF-kappaB luciferase reporter cells, luminescence | inhibition, % at 12.5 µM | actives 0.69% (n = 350,000); in the data active = inhibition above about 41%; inconclusive = no clear call, values can overlap the other calls;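 note: 0% = neutral control wells and 100% = reference inhibitor control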
CF NFkB block: cystic fibrosis NF-kB activation inhibition; actives 0.86% (n = 360,000); inhibition, % at 5 µM; KKLEB NF-kB-GFP reporter, PAF-induced, GFP fluorescence overnight;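 active = at least 50% inhibition at 5 µM, scaled per plate between neutral and stimulator controls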;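 note: PAF is a Pseudomonas aeruginosa culture filtrate used as stimulus; plate controls were PAF-stimulated DMSO wells for no effect and unstimulated DMSO wells for full effect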
Shn3 inh set2: inhibitors of Schnurri-3 3'UTR reporter in osteoblasts; Clone20 osteoblast Shn3 3'UTR firefly luciferase, 24 h; inhibition, % at 12.5 µM; actives 0.52% (n = 360,000); AID 588674;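 active = mean inhibition of at least 75% with every replicate also reaching 75%; inconclusive = mean inhibition at least 75% but some replicate below; inactive = mean inhibition below 75%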;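 note: 0% = median of neutral control wells and 100% = pilot-screen positive control compound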
Mdm2 MdmX conf: confirmation of inhibitors of human Mdm2/MdmX interaction, set 2; shares compounds with HIF-2a inh; SaOS-2 split-luciferase Mdm2/MdmX complementation, luminescence; inhibition, % at 8 µM; actives 99% (n = 740); AID 504601;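 active = mean inhibition of the luminescence signal across two replicates at or above 26 percent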
Target sequence (O15151 whole entry, looked up): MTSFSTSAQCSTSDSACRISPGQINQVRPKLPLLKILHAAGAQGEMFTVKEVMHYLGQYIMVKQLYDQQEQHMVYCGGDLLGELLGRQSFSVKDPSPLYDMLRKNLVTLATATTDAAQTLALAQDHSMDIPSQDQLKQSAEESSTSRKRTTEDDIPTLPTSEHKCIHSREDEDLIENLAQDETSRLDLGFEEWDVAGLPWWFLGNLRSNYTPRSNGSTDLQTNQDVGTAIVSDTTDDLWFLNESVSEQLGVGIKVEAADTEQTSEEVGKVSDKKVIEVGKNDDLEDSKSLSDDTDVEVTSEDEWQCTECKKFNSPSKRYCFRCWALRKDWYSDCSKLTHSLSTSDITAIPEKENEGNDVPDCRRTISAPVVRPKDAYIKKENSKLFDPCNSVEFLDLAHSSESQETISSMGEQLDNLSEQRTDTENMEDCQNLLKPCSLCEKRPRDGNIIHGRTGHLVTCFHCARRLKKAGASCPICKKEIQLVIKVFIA
Target sequence (Q00987 whole entry, looked up): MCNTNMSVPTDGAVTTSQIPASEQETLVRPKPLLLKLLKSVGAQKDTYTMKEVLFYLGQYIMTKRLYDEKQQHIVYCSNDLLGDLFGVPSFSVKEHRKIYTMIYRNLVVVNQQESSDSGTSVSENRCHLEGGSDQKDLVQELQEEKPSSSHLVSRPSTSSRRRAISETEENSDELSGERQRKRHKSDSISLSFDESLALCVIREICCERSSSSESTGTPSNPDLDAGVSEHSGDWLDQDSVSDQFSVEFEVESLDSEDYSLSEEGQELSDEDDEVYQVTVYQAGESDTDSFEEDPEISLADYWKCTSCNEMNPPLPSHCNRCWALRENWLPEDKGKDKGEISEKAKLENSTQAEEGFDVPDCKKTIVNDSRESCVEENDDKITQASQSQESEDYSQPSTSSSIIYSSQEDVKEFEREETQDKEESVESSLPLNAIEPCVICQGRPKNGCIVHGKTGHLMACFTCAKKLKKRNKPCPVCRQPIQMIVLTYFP
HIF-2a conf: confirmation of HIF-2a inhibitors; 786-0 RCC cells, HIF-2a luciferase reporter luminescence, overnight; shares compounds with HIF-2a inh; inhibition, % at 18.8 µM; actives 56% (n = 1,800);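 active = mean inhibition across four replicates of at least 40 percent at the single tested concentration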
HIF-1a counter: HIF-1a inhibition counter-screen for HIF-2a hits | actives 72% (n = 1,800) | MiaPaCa-2 HIF-1a luciferase reporter, desferoxamine, overnight | inhibition, % at 18.8 µM | shares compounds with HIF-2a inh;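 active = mean inhibition of the reporter signal across four replicates at the single tested dose of 50% or more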
An asterisk follows results filed as active; ? = inconclusive; . = no result shown. Only some compounds are listed: those with a hit (about 2.9% of all), similar ones and a draw of the others.

SMILES	KKLEB cytotox	HIF-2a inh	Peg3 prom inh	EBV LMP1 NFkB	CF NFkB block	Shn3 inh set2	HIF-2a conf	HIF-1a counter	others
O=C(Nc1ccc(OC(F)(F)F)cc1)N1CCN(c2ccnc3cc(Cl)ccc23)CC1	-7	43*	26	33	3	75	11	45
COc1cc(NC(=O)c2cccc([N+](=O)[O-])c2)ccc1NC(=O)c1ccco1	18	-42	-18	10	-26	0	.	.
O=C(c1ccc(NS(=O)(=O)c2ccc3[nH]c(=O)[nH]c3c2)cc1)N1CCN(c2ccccc2)CC1	5	11	4	1	7	-3	.	.
Cc1cccc(NC(=O)/C=C/c2ccc([N+](=O)[O-])s2)c1	-33	49*	107*	88*	-27	91*	-163	103*
c1cncc(-c2ccc3ncnc(NCc4cccs4)c3c2)c1	-11	17	11	21	7	15	.	.
Cc1cc(C)c(C(CC(=O)c2cccs2)C(C#N)C#N)c(C)c1 (stereo unspecified)	-54*	76*	-12	-47	61*	-49	-39	102*
CCCN(CC(=O)Nc1ccccc1C)C(=O)Cc1c(C)nc2ccccc2c1C	6	19	6	0	6	-5	.	.
COc1ccc(OCC(=O)Nc2sc3c(c2C(=O)NCC2CCCO2)CCC3)cc1 (stereo unspecified)	-6	8	5	3	19	58	.	.
Cc1cccc(NC(=O)CSc2nc3c([nH]c4ccccc43)c(=O)n2C)c1	-15	23	32	-67	-17	25	.	.
O=C(Cn1ncc(Cl)c(Cl)c1=O)c1ccc(Cl)cc1	-3	96*	108*	-78	48	70	-7	106*
CCCC(=O)Nc1ccc(C(=O)NNC(=O)c2ccco2)cc1	3	13	-8	-6	-7	4	.	.
CC1=CC(C)(C)Nc2ccc(OC(=O)CN3C(=O)CCC3=O)cc21	-10	74*	44	-13	11	31	88*	90*
O=C(NC1CCN(C(=S)NCc2ccco2)CC1)NC12CC3CC(CC(C3)C1)C2	0	9	17	-5	-22	13	.	.
CCOC(=O)c1c(NC(C)=O)sc2c(OCCN(CC)CC)c(Br)ccc12	-2	-2	27	-18	-26	-3	.	.
O=C(Nc1cccc(Cl)c1N1CCCC1)c1ccc([N+](=O)[O-])o1	-3	7	10	9	10	-30	.	.
CC(C)c1cccc(O)c(=O)c1	-4	5	48	32	17	24	.	.	Mdm2 MdmX conf=97*
O=C(Sc1ccc(Cl)cc1)c1ccccn1	-8	9	-2	-4	-23	0	.	.
Nc1ncnc(Nc2ccc(F)cc2)n1	-13	-14	-31	12	3	-30	.	.
Cc1nc2nc(C)n(CCN3CCOCC3)c(=O)c2c(-c2cccc([N+](=O)[O-])c2)c1C(=O)CCCCCCCCCCN1CCC(c2ccccc2)(c2ccccc2)CC1	-21	84*	95*	1	18	?	17	107*
COc1ccc(/C=C/C(=O)c2ccc([N+](=O)[O-])o2)cc1OC	.	.	.	.	.	.	.	.	Mdm2 MdmX conf=99*
Cn1nnnc1Sc1ncnc2scc(Br)c12	-42	96*	104*	27	78*	97*	65*	105*
CC(=O)Nc1ccc(OCc2cccc3ccccc23)cc1	2	88*	17	9	-17	10	97*	90*
CC1(C)N=C(N)N=C(N)N1c1ccccc1	-1	19	1	0	-5	3	.	.
COc1ccc2cc1Oc1ccc(cc1)CC1c3c(cc(OC)c4c3Oc3cc5c(cc3O4)CCNC5C2)CCN1C (stereo unspecified)	-45	54*	102*	-32	44	54	3	106*
COc1cccc(-c2cc(NC=O)c3ncc(-c4cccc(C(=O)N(C)C)c4)n3c2)c1	-12	-8	32	.	16	5	.	.
SMILES	KKLEB cytotox	HIF-2a inh	Peg3 prom inh	EBV LMP1 NFkB	CF NFkB block	Shn3 inh set2	HIF-2a conf	HIF-1a counter	others
NC(=O)c1ccc(Cl)c2ccccc12	-8	58*	-17	6	14	-22	4	28
Cc1ccc(C(=O)NC(=C(Cl)Cl)S(=O)(=O)c2ccccc2)cc1	-9	89*	79*	-129	-9	24	-17	25
Nc1ccccc1C#Cc1cnccn1	18	-102	-61	-10	-28	7	.	.
O=C(Nc1ccc(F)c(Cl)c1)c1cc(C2CCCN(S(=O)(=O)c3cccc4cccnc34)C2)on1 (stereo unspecified)	-1	-154	-59	.	-2	-8	.	.
COc1ccccc1-c1cc(SC)c(C#N)c(=O)o1	-45	42*	82*	7	27	-24	33	-9
COC(=O)c1cc(=O)n(-c2ccc(F)cc2)c(=Nc2ccc(F)cc2)s1	-15	53*	93*	4	18	59	66*	91*
CCC(C(=O)NC1CCCC1)n1c(C2CCCC2)nc2ccccc21 (stereo unspecified)	.	-5	.	.	.	.	.	.
CCn1c(C)nc2cc(-c3nc4n(n3)Cc3ccccc3-4)ccc21	-88*	91*	114*	86*	-2	97*	.	.	Mdm2 MdmX conf=100*
COc1ccc(-c2csc(NC(=O)c3c(OC)cccc3OC)n2)cc1	-4	-9	2	7	-4	6	.	.
COc1cccc(-n2c(SCC(=O)N3CCOCC3)nnc2-c2c[nH]c3ccccc23)c1	-26	-12	7	-3	30	-3	.	.
CC(=O)n1c(-c2ccccc2)c(CO)c2ccccc21	10	5	-14	-3	5	8	.	.
N#CC(c1cccc(Cl)c1)c1ccc2c(C(F)(F)F)cc(C(F)(F)F)nc2n1 (stereo unspecified)	-60*	14	57*	35	53*	88*	.	.	Mdm2 MdmX conf=102*
Cc1ccc2nc(-c3ccc(O)cc3)oc2c1	-41	-218	-314	-11	-6	-42	.	.
CCc1nc(SCc2ccccc2C#N)n[nH]1	1	-23	-10	-3	-1	-3	.	.
